One assay deals with Staphylococcus aureus. The settings on record: Concentration 32 ug.mL-1;; ASSAY_TEST Inhibition of Bacterial Growth; detection method Absorption (OD600); MEDIA CAMHB; plate type 384well; NBS; CORNING #3640; time 18 hr.
The test system of another assay is Escherichia coli. The settings on record: Concentration 32 ug.mL-1;; ASSAY_TEST Inhibition of Bacterial Growth; detection method Absorption (OD600); MEDIA CAMHB; plate type 384well; NBS; CORNING #3640; time 18 hr.

The structures appear in SMILES notation. Entries with a potency or affinity are not part of this list.

The term Inhibition denotes the relative decrease from the control value, in per cent. `Cc1cc2nn(CC(=O)Nc3ccc(Cl)cc3)c(=O)n2c(Nc2ccc(F)c(C)c2)n1`: the Inhibition with Staphylococcus aureus is 4.83%; in the assay on Escherichia coli it was -2.12%.

Turning to `CSc1ccc(CNC(=O)Cn2nc3c(N4CC(C)CC(C)C4)nccn3c2=O)cc1` (centres undefined), the values for the Inhibition in the assay with Staphylococcus aureus and in the assay on Escherichia coli were 11.21% and 0.68%, respectively.

Regarding `O=C(Cn1nc2ccc(SCc3ccc(Cl)cc3)nn2c1=O)Nc1ccc(F)c(F)c1`, the Inhibition in the assay with Staphylococcus aureus is listed as -1.34%; with Escherichia coli it was -2.62%.

For the compound `CCc1ccc(N(Cc2ccc(C)cc2)S(=O)(=O)c2cccn3c(CC)nnc23)cc1`, the Inhibition with Staphylococcus aureus is 5.86%; in the assay with Escherichia coli it was -4.79%.

For the compound `Cc1ccc(-c2cc3c4nn(CC(=O)N5CCN(c6ccccc6F)CC5)c(=O)n4ccn3n2)cc1C`, the Inhibition in the assay with Staphylococcus aureus amounted to 8.03%; in the assay with Escherichia coli, 4.31%.

For `O=c1c2nnc(SCc3cccc(F)c3)n2ccn1-c1ccc(Br)cc1`, the Inhibition with Staphylococcus aureus is 15.11%; with Escherichia coli it was -3.12%.

On to `COc1cc(NC(=O)C(C)Sc2nnc3c(=O)n(-c4ccccc4OC)ccn23)cc(OC)c1` (centres undefined), for which the Inhibition is recorded as 15.1% with Staphylococcus aureus and -4.09% with Escherichia coli.

With `O=c1c2sccc2n2c(=O)n(Cc3ccccc3Cl)nc2n1Cc1cccs1`, the Inhibition in the assay on Staphylococcus aureus is given as -1.31%; in the assay with Escherichia coli, -2.76%.

In the case of `COc1ccccc1NC(=O)CSc1nnc2c(=O)n(-c3ccc(C)c(C)c3)ccn12`, the values for the Inhibition with Staphylococcus aureus and with Escherichia coli were 0.64% and -7.52%, respectively.

In the case of `COc1ccc(N(Cc2ccc(Cl)cc2)S(=O)(=O)c2ccc3nncn3c2)cc1`, the Inhibition is reported as -6.81% in the assay with Staphylococcus aureus and -4.15% with Escherichia coli.

`COc1ccc(NC(=O)Cn2nc3c(Oc4cccc(F)c4)nccn3c2=O)cc1`: the Inhibition was -3.6% with Staphylococcus aureus and -10.71% in the assay with Escherichia coli.

In the case of `Cc1cc2nn(CC(=O)Nc3ccccc3C)c(=O)n2c(Nc2ccc(F)c(C)c2)n1`, the values for the Inhibition with Staphylococcus aureus and in the assay on Escherichia coli were 4.45% and -4.23%, respectively.

In the case of `CCOC(=O)c1cccc(NC(=O)CSc2nnc3ccc(C(=O)Nc4cccc(F)c4)cn23)c1`, the values for the Inhibition in the assay with Staphylococcus aureus and with Escherichia coli were 5.02% and -5.71%, respectively.

With `COc1ccc(-c2cc3c4nnc(SCC(=O)Nc5ccc(OC)c(Cl)c5)n4ccn3n2)cc1`, the Inhibition is listed as 3.66% in the assay on Staphylococcus aureus and -2.1% with Escherichia coli.

As for `Cc1cc(C)cc(NC(=O)Cn2nc3ccc(SC(C)(C)C)nn3c2=O)c1`, the Inhibition was 9.02% in the assay on Staphylococcus aureus and -2.5% with Escherichia coli.

As for `CCCCc1ccc(NC(=O)Cn2nc3c(N4CCN(c5ccccc5C)CC4)nccn3c2=O)cc1`, the Inhibition in the assay with Staphylococcus aureus is recorded as 0.53%; in the assay with Escherichia coli, -13.2%.

For `COc1ccc(CN(c2cc(C)cc(C)c2)S(=O)(=O)c2cccn3c(C)nnc23)cc1`, the Inhibition in the assay with Staphylococcus aureus is recorded as -21.45%; in the assay with Escherichia coli, -2.42%.

As to `Cc1cc2nn(CC(=O)Nc3ccc(F)cc3Cl)c(=O)n2c(Nc2ccc(F)cc2)n1`, the values for the Inhibition in the assay with Staphylococcus aureus and in the assay on Escherichia coli were 4.61% and -0.12%, respectively.

As to `CCc1nnc2c(S(=O)(=O)N(Cc3cccc(F)c3)c3cccc(C)c3)cccn12`, the Inhibition with Staphylococcus aureus is listed as 12.77%; with Escherichia coli it was -0.95%.

For `COc1ccc(NC(=O)C(C)Sc2nnc3c(=O)n(-c4cccc(OC)c4)ccn23)cc1` (centres undefined), the Inhibition with Staphylococcus aureus was 6.45%; in the assay with Escherichia coli, -9.09%.

As to `O=c1c2nn(Cc3cccc(Cl)c3)c(=O)n2ccn1-c1ccccc1`, the Inhibition in the assay on Staphylococcus aureus was 0.94%; in the assay with Escherichia coli, -5.32%.

As for `CCOC(=O)c1cccc(NC(=O)CSc2nc3ccccc3n3c(C(C)C)nnc23)c1`, the values for the Inhibition in the assay with Staphylococcus aureus and with Escherichia coli were 7.87% and -1.12%, respectively.

Regarding `COc1cc(OC)c(NC(=O)Cn2nc3ccc(Sc4cccc(F)c4)nn3c2=O)cc1Cl`, the values for the Inhibition in the assay with Staphylococcus aureus and with Escherichia coli were 4.57% and -1.59%, respectively.

`CC(C)c1ccc(Cn2c(=O)c3sccc3n3c(SCc4cccc(C(F)(F)F)c4)nnc23)cc1`: the Inhibition is reported as 11.56% in the assay on Staphylococcus aureus and 1.07% in the assay on Escherichia coli.

As for `CCc1ccccc1Sc1nccn2c(=O)n(CC(=O)Nc3cccc(Br)c3)nc12`, the values for the Inhibition in the assay with Staphylococcus aureus and in the assay with Escherichia coli were 8.83% and 2.3%, respectively.

On to `Cc1ccc(NC(=O)CSc2nc3ccccc3n3c(C(C)C)nnc23)c(Cl)c1`, for which the results for the Inhibition in the assay with Staphylococcus aureus and with Escherichia coli were -3.19% and -0.25%, respectively.

On to `Cc1ccc(Oc2nccn3c(=O)n(CC(=O)NCCC4=CCCCC4)nc23)cc1`, for which the Inhibition in the assay with Staphylococcus aureus is given as 4.93%; in the assay with Escherichia coli, -4.1%.

As for `CC1CCc2c(sc3ncn4c(=O)n(CC(=O)Nc5ccc6c(c5)CCC6)nc4c23)C1` (centres undefined), the Inhibition in the assay on Staphylococcus aureus is 4.65%; in the assay with Escherichia coli, -2.81%.

`COc1ccc(N2CCN(C(=O)Cn3nc4c(Sc5cccc(C)c5)nccn4c3=O)CC2)cc1`: the results for the Inhibition in the assay with Staphylococcus aureus and in the assay on Escherichia coli were 0.43% and -16.62%, respectively.

Regarding `O=C(CCc1nnc2c(N3CCCCC3)nc3ccccc3n12)NCc1ccccc1Cl`, the figures for the Inhibition with Staphylococcus aureus and in the assay with Escherichia coli were 7.81% and 4.64%, respectively.

`Cc1ccc(Cl)cc1NC(=O)CSc1nnc2ccc(C(=O)Nc3cccc(F)c3)cn12`: the Inhibition in the assay on Staphylococcus aureus was 14.11%; in the assay with Escherichia coli, 0.94%.

As to `COc1ccc(NC(=O)CSc2nnc3ccc(C(=O)Nc4cccc(F)c4)cn23)cc1`, the Inhibition in the assay with Staphylococcus aureus turned out to be 8.78%; in the assay with Escherichia coli, 3.37%.
